The text below walks through data of PubChem BioAssay (Tox21).

The nature of assay [1]: qHTS assay to identify small molecule antagonists of the estrogen related receptor (ERR) signaling pathway from Tox21 library - cell viability counter screen (AID 1224834). Further: nearly all actives have a fitted effect of over 30% in size. Further: potency means the concentration at half of the fitted maximal effect. In outline: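 Viability readout (CellTiter-Fluor fluorescence, 30 min at 37 C) multiplexed with the ERR assay; cells treated 17.5 h at 37 C with compounds delivered in DMSO.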
A short description of assay [2]: qHTS assay to identify small molecule antagonists of the constitutive androstane receptor (CAR) signaling pathway - cell viability counter screen (AID 1224837). Further: nearly all actives have a fitted effect of over 45% in size. Further: potency means the concentration at half of the fitted maximal effect. In outline:
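Fluorescence from CellTiter-Fluor served as the viability signal. Human hepatoma HepG2 cells stably bearing hCAR and CYP2B6-2.2kb received compound plus CITCO (50 nM final) for 23 hr.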

The target in assay [3] is Nuclear receptor subfamily 1 group I member 3 (Homo sapiens) (UniProt Q14994). The assay can be described thus: qHTS assay to identify small molecule antagonists of the constitutive androstane receptor (CAR) signaling pathway (AID 1224838).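 Further: HepG2 cells stably expressing hCAR with CYP2B6 luciferase reporter stimulated by CITCO; on the % scale 0 is the no-effect control and ±100 the full control effect; nearly all actives have a fitted effect of over 40% in size.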 An outline of the steps:
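Quantitative HTS in double-stable HepG2-CYP2B6-hCAR cells. After 4 h plating, cells get compound (15 concentrations) and CITCO at 50 nM final, incubate 24 h at 37 C, then ONE-Glo luminescence is read.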
A general note: qHTS replaces the single test concentration by a dilution series.

For assay [4] the target is unchanged. Briefly: qHTS assay to identify small molecule agonists of the constitutive androstane receptor (CAR) signaling pathway (AID 1224839). Further: nearly all actives have a fitted effect of over 15% in size. Further: potency means the concentration at half of the fitted maximal effect. On activation: on the % scale 0 is the no-effect control and ±100 the full control effect. An outline of the steps: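 HepG2 cells stably co-transfected with hCAR and a CYP2B6-2.2kb luciferase reporter; compounds at 15 concentrations with 0.75 uM PK11195 present. After 24 hr at 37 C, luciferase read by ONE-Glo luminescence.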

Assay [5] is described as follows: qHTS assay to identify small molecule antagonists of the estrogen related receptor signaling pathway with the pleiotropic PPARgamma coactivator (PGC) from Tox21 10K library - cell viability counter screen (AID 1224840; active means well fitted cell-killing curve with a large enough effect in the repeat runs, not every such curve was filed as active; further: nearly all actives have a fitted effect of over 40% in size; further: potency means the concentration at half of the fitted maximal effect). An outline of the steps: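 Compounds in DMSO, alongside positive and negative controls, were pinned onto PGC/ERR cells (2,000 per well). Exposure lasted 17.5 hours at 37 C, followed by a 30-minute CellTiter-Fluor incubation and fluorescence reading.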

The target of assay [6] is Thyrotropin receptor (Homo sapiens) (UniProt P16473). Briefly: qHTS assay to identify small molecule agonists of the thyroid stimulating hormone receptor (TSHR) signaling pathway (AID 1224843; calls by dose curve; further: on the % scale 0 is the no-effect control and ±100 the full control effect; nearly all actives have a fitted effect of over 45% in size). An outline of the steps: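 Steps: seed 800 TSHR-HEK293 cells per well; add test compound and hold 30 min at ambient temperature; dispense cAMP-d2 then anti-cAMP cryptate; incubate 1 h at ambient; measure fluorescence intensity.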

Assay [7] in a line: qHTS assay to identify small molecule agonists of the hypoxia (HIF-1) signaling pathway - cell viability counter screen (AID 1224844; calls by dose curve; further: nearly all actives have a fitted effect of over 50% in size; further: potency means the concentration at half of the fitted maximal effect). In outline: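 Luminescent ATP content (CellTiter-Glo, 30 min, room temperature) served as the viability measure in HRE-bla ME-180 cells exposed to compounds for 17 hrs in low-serum medium (0.5% dialyzed FBS).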
The nature of assay [8]: qHTS assay to identify small molecule agonists of H2AX (AID 1224845; active means well fitted activation curve with a large enough effect in the signal ratio in the repeat runs, not every such curve was filed as active; the % refers to the signal ratio; further: potency means the concentration at half of the fitted maximal effect). An outline of the steps:
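Wild-type CHO-K1 cells, plated overnight, exposed 3hr at 37C to 15 concentrations (0.76% DMSO final). Lysed, then HTRF anti-pH2AX (S139) cryptate and anti-H2AX-d2 antibodies, 24 hr room temperature; 665/620 nm emission read.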

Assay [9] is described as follows: qHTS assay to identify small molecule agonists of the hypoxia (HIF-1) signaling pathway (AID 1224846; active means well fitted activation curve with a large enough effect in the signal ratio in the repeat runs, not every such curve was filed as active; the % refers to the signal ratio; further: on the % scale 0 is the no-effect control and ±100 the full control effect). An outline of the steps: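 Measured by blue/green FRET after loading CCF4-AM: beta-lactamase expressed from a hypoxia response element in ME-180 cells. Test agents were delivered in DMSO and left 17 hrs; cells had been plated 5 hrs earlier in low-serum (0.5% dialyzed FBS) medium.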

A short description of assay [10]: qHTS assay to identify small molecule agonists of H2AX - cell viability counter screen (AID 1224847; calls by dose curve; further: nearly all actives have a fitted effect of over 30% in size; further: potency means the concentration at half of the fitted maximal effect). In outline:
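CHO-K1 cells plated overnight at 37C, then exposed 3 h at 37C to compounds at 15 concentrations (0.76% DMSO final). Viability by CellTiter-Glo luminescence after 30 min at room temperature.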

A short description of assay [11]: qHTS RealTime-Glo MT Cell Viability Assay in HEK293 cells - 32 hour (AID 1224868). Further: nearly all actives have a fitted effect of over 50% in size. Further: potency means the concentration at half of the fitted maximal effect. An outline of the steps:
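Viability tracked continuously by luminescence as live cells reduce a prosubstrate for NanoLuc; HEK293 cells preincubated 5 h, compound-treated at 37 C, and read at 0, 8, 16, 24, 32 and 40 h.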

Assay [12] in a line: A CellTox Green Cytotoxicity Assay to monitor cytotoxicity in HEK293 cells - 0 hour (AID 1224869). Further: on the % scale 0 is the no-effect control and ±100 the full control effect; nearly all actives have a fitted effect of over 50% in size. An outline of the steps:
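Each value comes from one timepoint of a single continuous run in which HEK293 cells with CellTox Green were exposed to compound for up to 40 h at 37 C, dye fluorescence rising with cell death.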

Assay [13] can be described thus: qHTS RealTime-Glo MT Cell Viability Assay in HepG2 cells - 40 hour (AID 1224870). Further: nearly all actives have a fitted effect of over 50% in size. Further: potency means the concentration at half of the fitted maximal effect. In outline: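 HepG2 cells (600/well) mixed with RealTime-Glo MT reagent, settled 5 h at 37 C/5% CO2 before compound addition. Nonlytic NanoLuc luminescence from viable-cell prosubstrate reduction read repeatedly during 40 h treatment at 37 C.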
Assay [14] can be described thus: qHTS assay to identify small molecule agonists of the constitutive androstane receptor (CAR) signaling pathway - cell viability counter screen (AID 1224836). Further: nearly all actives have a fitted effect of over 45% in size. Further: potency means the concentration at half of the fitted maximal effect. An outline of the steps:
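HepG2 cells stably carrying hCAR and a CYP2B6-2.2kb reporter; 15-concentration compounds plus PK11195 (final 0.75 uM), 23 hr at 37 C/5% CO2. Viability read by CellTiter-Fluor fluorescence.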

The nature of assay [15]: qHTS RealTime-Glo MT Cell Viability Assay in HepG2 cells - 24 hour (AID 1224867). In outline: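 Viability was tracked continuously by NanoLuc luminescence from prosubstrate reduced by living HepG2 cells, at successive time points over 40 h of compound exposure. Cells with reagent were preincubated 5 h at 37 °C before compound addition.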
Assay [16] can be described thus: qHTS assay to identify small molecule agonists of the estrogen related receptor signaling pathway with the pleiotropic PPARgamma coactivator (PGC) from Tox21 10K library (AID 1224842). Further: on the % scale 0 is the no-effect control and ±100 the full control effect; nearly all actives have a fitted effect of over 15% in size. In outline: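 PGC/ERR reporter cell line, 2,000 cells per well, incubated 6 h at 37 C before 23 nL compound in DMSO was added. After 18 h at 37 C, One-Glo luminescence read following 30 min at room temperature.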

Assay [17] can be described thus: qHTS assay to identify small molecule antagonists of the estrogen related receptor (ERR) signaling pathway from Tox21 library (AID 1224848). Further: nearly all actives have a fitted effect of over 50% in size. Further: potency means the concentration at half of the fitted maximal effect. In outline: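 Luminescent reporter read-out (ONE-Glo) from NTP's ERR cell line after 18 h treatment at 37 C with DMSO-dissolved Tox21 compounds; cells pre-plated 6 h beforehand at 2,000 per well.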
Assay [18] is described as follows: qHTS assay to identify small molecule agonists of the estrogen related receptor (ERR) signaling pathway from Tox21 library (AID 1224849; calls by dose curve; further: on the % scale 0 is the no-effect control and ±100 the full control effect; nearly all actives have a fitted effect of over 15% in size). The following applies: ERR reporter cell line, ONE-Glo luciferase, 18 h. In outline: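 We plated ERR reporter cells, waited 6 h, added compounds in DMSO by pin tool and incubated them 18 h at 37 C. ONE-Glo was then added and luminescence read after 30 min.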

The target in assay [19] is Luciferin 4-monooxygenase (Photinus pyralis) (UniProt P08659). Briefly: qHTS assay to identify small molecule inhibitors of firefly luciferase (AID 1224835). Further: on the % scale 0 is the no-effect control and ±100 the full control effect; nearly all actives have a fitted effect of over 25% in size. An outline of the steps:
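Biochemical qHTS: compounds run as interplate titrations against purified firefly enzyme, with D-luciferin and ATP each at its KM concentration. Light output recorded by CCD imaging.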

Assay [20] can be described thus: qHTS assay to identify small molecule antagonists of the estrogen related receptor signaling pathway with the pleiotropic PPARgamma coactivator (PGC) from Tox21 10K library (AID 1224841; call rule not given here). In outline: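 Compound exposure ran 18 hours at 37 C in PGC/ERR cells (2,000/well) that had first rested 6 hours in a 37 C/5% CO2 incubator. Luciferase activity was then detected with One-Glo after a 30-minute room-temperature step.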

Structures are written as SMILES. Where “and” joins values, the source holds several entries; their conditions need not be identical. Equal entries are not always repeated. Values without a mark were called inactive. Records with an inconclusive call do not appear. Calls of active or inactive are those of the source. Unless noted, the call rests on the fitted dose curve; in most records, active means well fitted curve in the direction sought with a large enough effect in the repeat runs; inconclusive means weak or mixed curves; inactive means no such curve, though single readings can be large; an effect the other way counts as inactive or inconclusive.

Nuclear receptor subfamily 1 group I member 3 (Homo sapiens), sequence (Q14994 whole entry, looked up): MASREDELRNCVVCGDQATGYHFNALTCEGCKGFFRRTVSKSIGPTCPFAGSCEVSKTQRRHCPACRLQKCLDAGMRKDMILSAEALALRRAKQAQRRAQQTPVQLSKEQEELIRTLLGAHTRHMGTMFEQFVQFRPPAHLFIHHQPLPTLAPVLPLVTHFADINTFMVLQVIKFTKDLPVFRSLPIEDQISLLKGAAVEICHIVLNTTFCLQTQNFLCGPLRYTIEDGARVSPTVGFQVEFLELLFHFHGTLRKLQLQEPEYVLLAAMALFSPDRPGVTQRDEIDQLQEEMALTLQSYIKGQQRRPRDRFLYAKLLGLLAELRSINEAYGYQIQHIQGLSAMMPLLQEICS
Thyrotropin receptor (Homo sapiens), sequence (P16473 whole entry, looked up): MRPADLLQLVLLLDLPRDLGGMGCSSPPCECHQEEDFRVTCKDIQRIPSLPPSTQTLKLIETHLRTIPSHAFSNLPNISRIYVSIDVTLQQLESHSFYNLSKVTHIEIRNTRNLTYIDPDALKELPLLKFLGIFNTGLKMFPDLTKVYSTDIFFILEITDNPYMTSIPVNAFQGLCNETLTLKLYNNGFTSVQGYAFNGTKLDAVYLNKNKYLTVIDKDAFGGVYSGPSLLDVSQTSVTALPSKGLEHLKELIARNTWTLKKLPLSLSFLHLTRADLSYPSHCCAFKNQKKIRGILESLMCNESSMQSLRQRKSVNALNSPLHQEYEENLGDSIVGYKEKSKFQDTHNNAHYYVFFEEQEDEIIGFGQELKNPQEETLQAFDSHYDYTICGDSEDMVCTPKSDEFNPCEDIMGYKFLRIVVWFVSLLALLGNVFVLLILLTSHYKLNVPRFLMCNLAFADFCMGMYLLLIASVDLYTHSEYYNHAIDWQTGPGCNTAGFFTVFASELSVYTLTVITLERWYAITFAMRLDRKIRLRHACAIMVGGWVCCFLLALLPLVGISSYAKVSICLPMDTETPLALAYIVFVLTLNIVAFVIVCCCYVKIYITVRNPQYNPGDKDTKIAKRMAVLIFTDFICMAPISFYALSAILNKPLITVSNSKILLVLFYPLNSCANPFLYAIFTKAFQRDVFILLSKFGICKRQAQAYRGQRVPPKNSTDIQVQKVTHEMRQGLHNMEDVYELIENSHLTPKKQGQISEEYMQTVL
Luciferin 4-monooxygenase (Photinus pyralis), sequence (P08659 whole entry, looked up): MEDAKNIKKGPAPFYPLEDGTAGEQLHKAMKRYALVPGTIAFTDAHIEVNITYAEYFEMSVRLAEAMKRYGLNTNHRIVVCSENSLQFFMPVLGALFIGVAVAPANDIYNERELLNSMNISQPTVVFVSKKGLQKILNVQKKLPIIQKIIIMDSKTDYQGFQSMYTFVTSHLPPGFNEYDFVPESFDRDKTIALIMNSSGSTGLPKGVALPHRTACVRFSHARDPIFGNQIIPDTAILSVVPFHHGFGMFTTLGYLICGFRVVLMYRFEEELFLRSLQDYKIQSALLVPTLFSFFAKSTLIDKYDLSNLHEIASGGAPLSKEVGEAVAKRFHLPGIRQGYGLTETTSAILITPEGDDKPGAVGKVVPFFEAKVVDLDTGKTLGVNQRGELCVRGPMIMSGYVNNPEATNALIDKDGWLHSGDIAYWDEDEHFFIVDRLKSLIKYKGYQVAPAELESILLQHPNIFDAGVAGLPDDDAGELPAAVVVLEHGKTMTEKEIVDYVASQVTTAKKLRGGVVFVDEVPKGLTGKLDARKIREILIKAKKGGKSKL

For the compound `NC(=O)CF`, the Potency entry in [1], in [2], in assay [3], in assay [4], in [5] and in assay [6] was “inactive” throughout. For the same compound, the Potency result in assay [7], in [8], in [10], in assay [11], in assay [12] and in [13] was “inactive” throughout. Moreover, the compound was called inactive in [9].

For the compound `C[N+]1(CCF)[C@@H]2CC[C@H]1CC(OC(=O)C(O)(c1ccccc1)c1ccccc1)C2` (stereo not given in full), the Potency entry in assay [1], in assay [14], in [4], in assay [6], in assay [7] and in assay [8] was “inactive” each time. For the same compound, the Potency entry in assay [10], in assay [15], in assay [11], in assay [12] and in assay [13] was “inactive” each time. Moreover, in assay [9], the call was inactive.

As for `[Cl-].[Cl-].[Hg+2]`, the Potency in assay [1] is 6.08 µM (active) and 4.33 µM (active); in assay [14], 60.8 µM (active) and 7.7 µM (active); in [2], 60.8 µM (active) and 5.45 µM (active); in assay [5], 15.3 µM (active) and 2.43 µM (active); in assay [7] it was 43.5 µM (active); in assay [8], 1.26 µM (active) and 1.42 µM (active). Besides, the Potency in assay [10] was 17.8 µM (active) and 7.13 µM (active); in assay [13], 3.89 µM (active). For the same compound, the Potency result in assay [12] is “inactive”.

For the compound `CC[N+]1(C)CCCC(OC(=O)C(O)(c2ccccc2)c2ccccc2)C1` (stereo not given), the Potency result in assay [1], in assay [14], in [3], in [4], in [5] and in assay [16] was “inactive” in each case. Also, the Potency entry in assay [6], in [7], in assay [8], in [10], in [17] and in assay [11] was “inactive” throughout. Besides, the Potency result in assay [12] and in [13] was “inactive” each time. Moreover, in [18] (at 42.5 µM (top of the series)), the activity change, positive = activation is 6.13%.

With `c1ccc2c(c1)-c1cccc3cccc-2c13`, the Potency entry in [1], in [14], in [3], in assay [5], in [6] and in [8] was “inactive” in each case. Further, the Potency result in assay [10], in assay [15], in assay [11], in [12] and in assay [13] was “inactive” throughout. Besides, the outcome in [9] was inactive.

Turning to `CCCN(CCOc1c(Cl)cc(Cl)cc1Cl)C(=O)n1ccnc1`, the Potency entry in [19], in assay [14], in assay [3], in assay [16], in assay [7] and in assay [8] was “inactive” throughout. Moreover, the Potency result in [15] and in assay [13] was “inactive” throughout. In addition, the Potency is 54.5 µM (active) in [4]; 55.6 µM (active) and 27.3 µM (active) in assay [20]; 15.7 µM (active) and 24.3 µM (active) in assay [17]; 19.9 µM (active) and 27.5 µM (active) in assay [11]. Moreover, in assay [9], the compound was classed as inactive. Besides, the activity change, positive = activation in [18] (at 92.4 µM (top of the series)) is -62.9% and -57.3%.
